Assay outcomes (PubChem BioAssay)
An excerpt weighted towards active compounds, which were near 4.2% of everything screened.
Integrin act MD – activates integrin-mediated alleviation for muscular dystrophy; AID 624291; Potency, µM (doses to about 38.3 µM), for the others: at the top dose activation, usual class: activators; alpha7betagal myoblasts, beta-gal FDG fluorescence, 48 h; 350,000 compounds, 0.064% hits;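 note: 100% = response of the positive control SU9516; nearly all actives have a fitted effect of over 60% in size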
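alpha7betagal+/- myoblasts (passage 13, 250/well) treated 48 h at 37C with compounds at 1:260 dilution of DMSO stock. Lysed, then beta-galactosidase activity read as FDG fluorescence (ex 480/em 540) after 30 min, with pre-read for autofluorescence.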
Mito fusion act – inhibitors of mitochondrial division or activators of mitochondrial fusion | S. cerevisiae fusion-defective mutant growth rescue, CellTiterGlo 48 h | Potency, µM (top dose mostly 46.1 µM), for the others: at the highest dose growth rescue (activation), usual class: activators | 320,000 compounds, 0.23% hits; note: % of control where 0% means no effect; nearly all actives have a fitted effect of over 45% in size
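Temperature-sensitive fusion-defective S. cerevisiae (e.g. fzo1-1, mgm1-5) were grown with compound in YPEG medium (3% ethanol, 3% glycerol) for 48 hours at 37C. Growth rescue was measured as viability by CellTiterGlo luminescence after 10 minutes at ambient.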
SW480 rerep – DNA re-replication induction in SW480 cells; SW480 DNA re-replication, Hoechst DNA content imaging, 48 h; Potency, µM (titrated, usually from 46.1 µM), without a hit: at the top dose re-replication activation, most hits filed as activators; 340,000 compounds, 1.8% hits; AID 624297; note: % of control where 0% means no effect; nearly all actives have a fitted effect of over 55% in size
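Readout is total intensity of Hoechst-stained nuclei, excited at 405 nm and collected at 500-530 nm. Compound treatment lasted 48 hr at 37 C in 5% CO2 before staining.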
A-T KAP1 phos – potential ataxia-telangiectasia treatment | F2112 A-T fibroblasts, KAP-1 phosphorylation AlphaLISA; neocarzinostatin DNA damage 30 min before lysis | Potency, µM (top dose mostly 57.5 µM), without a hit: at the top dose activation, usual class: activators | 320,000 compounds, 0.19% hits | AID 485349; note: % of control where 0% means no effect; nearly all actives have a fitted effect of over 45% in size
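hTERT-immortalized A-T patient fibroblasts (F2112), 500 cells/well in OPTI-MEM, 1% FBS, got compounds for 60 min, then NCS for 30 min at 37C. Lysates were then assayed for phospho-KAP-1 by AlphaLISA (anti-pKAP1 donor, anti-KAP1 acceptor beads), 6 hr at 25C.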
MCF10A rerep – inducers of DNA re-replication in MCF 10A breast cells; MCF 10A DNA re-replication, Hoechst nuclear intensity, 48 h; Potency, µM (series often up to 46.1 µM), without a hit: at the top dose activity, positive = re-replication, usual class: activators; 350,000 compounds, 2.9% hits; note: % of control where 0% means no effect; nearly all actives have a fitted effect of over 50% in size
Starred values were filed as active, the others as inactive; ? = inconclusive; . = no result shown. Calls come from the whole dose curve; as a rule, active = well fitted activation curve with a large enough effect; inconclusive = small, poorly fitted or top-dose-only effect; inactive = no such curve, though single readings can be large or run the other way. Potency is the fitted concentration of half-maximal effect.

SMILES | Integrin act MD | Mito fusion act | SW480 rerep | A-T KAP1 phos | MCF10A rerep
Cc1ccc2nc(NCc3ccccc3)c(C=NCc3ccccc3)c(=O)n2c1 | -36% | 7.9µM* | -3% | 6% | 26%
O=C(c1cc(S(=O)(=O)N2CCN(c3ccccc3)CC2)ccc1Cl)N1CCCCCCC1 | -34% | 14µM* | 15% | 0% | ?
O=C(Cc1ccccc1)NNC(=S)Nc1ccc(Cl)cc1 | 2% | 8% | 0.52µM* | -1% | 1%
O=C1NC(CCc2ccccc2)C(=O)N1CCOc1ccccc1 (stereo not drawn) | -47% | 24% | -41% | 3% | 6.5µM*
COc1ccc(NS(=O)(=O)c2cc(-c3cnc(C4CC4)o3)ccc2C)cc1 | -33% | 6% | ? | 3% | 5.8µM*
CCCCCCCCCCCCCCCC(=O)OCC1OC(n2ccc(N)nc2=O)C(O)C1O (stereo not drawn) | -7% | . | ? | . | ?
COc1cc2c3nnc(-c4ccc(F)cc4)c-3cn(Cc3ccccc3F)c2cc1OC | 0% | -2% | ? | 0% | 9.2µM*
Cc1c(N2C(=O)/C(=C\c3ccccc3O)SC2=S)c(=O)n(-c2ccccc2)n1C | -28% | 20% | 18µM* | -9% | ?
NS(=O)(=O)c1ccc(O)c(NC(=O)c2ccc([N+](=O)[O-])o2)c1 | -16% | 0% | 12µM* | -6% | ?
COc1ccc(C)cc1NC(=O)CN(C)S(=O)(=O)c1cnc[nH]1 | 19% | -1% | ? | 1% | 23µM*
COc1ccccc1N1CCN(c2cc(=O)n(Cc3ccc(F)cc3)c(=O)[nH]2)CC1 | 12% | -1% | 16µM* | 0% | ?
Cc1ccc(-c2ccc3c(c2)O[C@H](CN(C)Cc2cncnc2)[C@@H](C)CN([C@H](C)CO)S3(=O)=O)cc1 | -18% | . | . | . | .
COc1ccc(/C=N/NC(=O)c2ccc(CN3C(=O)c4cccc5cccc3c45)cc2)cc1O | -19% | 10% | -84% | -2% | 16µM*
COC(=O)C1=C(C)N(Cc2ccccc2)C(=NCCN2CCOCC2)N[C@H]1CCc1ccccc1 | 0% | 0% | -10% | -3% | 0%
CCC(=O)N1CCc2cc(S(=O)(=O)CCC(=O)N3CCN(c4ccccc4)CC3)ccc21 | ? | 15% | -1% | -7% | 9%
CCc1cc2c(=O)n(Cc3ccco3)c(SCC(=O)NCC3CCCO3)nc2s1 (stereo not drawn) | 12% | 0% | -2% | 3% | 3%
Cc1ccccc1NC(=O)c1sc2nc3c(c(-c4ccco4)c2c1N)CCCC3 | 27% | 2% | 16µM* | 7% | ?
COc1ccc(CNC(=O)COC(=O)CCc2c[nH]c3ccccc23)cc1 | 10µM* | 0% | 0% | 2% | ?
COc1ccc(S(=O)(=O)N2CCC3(CC2)CC(=O)c2ccccc2O3)cc1C | 11% | 2% | 4% | 6% | -4%
Cc1cccc2c(C(=O)N3CCN(C(=O)c4ccco4)CC3)cc(-c3cccc(Br)c3)nc12 | 3% | 5% | ? | 2% | 18µM*
CCN(CC)CCNc1nc(-n2nc(C)cc2C)nc2sc3c(c12)CC(C)(C)OC3 | -28% | -7% | ? | 35µM* | ?
CC1CN(C(=O)/C(=C/c2ccco2)NC(=O)c2ccccc2)CC(C)O1 (stereo not drawn) | -20% | 2% | -7% | -2% | -1%
CCOC(=O)c1sc2nc3c(SCC(=O)O)cc(C(=O)c4ccccc4O)cn3c(=O)c2c1C | 14% | -3% | 16% | -4% | 1%
COC(=O)c1cn(NC(=O)c2cc([N+](=O)[O-])ccc2F)c(=O)c2ccccc12 | -67% | -9% | ? | -4% | 4.6µM*
O=C1C=C(Nc2ccc(Cl)cc2)CC(c2ccccc2)C1 (stereo not drawn) | ? | 2% | ? | 1% | 16µM*
SMILES | Integrin act MD | Mito fusion act | SW480 rerep | A-T KAP1 phos | MCF10A rerep
CC(=O)c1cccc(NC(=O)N2CCC(NC(=O)C3CCCCC3)CC2)c1 | -15% | 9% | -2% | -4% | 0%
CC[C@H]1C(c2ccc(F)cc2)=NN(c2ccccc2)[C@@H]1CO | 29% | . | ? | 26% | 6.5µM*
Cc1sc(NC(=O)c2ccco2)c(CN2CCN(Cc3ccccc3)CC2)c1C | -6% | 12% | ? | 7% | 23µM*
Cc1cn([C@H]2C[C@H](O)[C@@H](CNS(=O)(=O)N3CCCC3)O2)c(=O)[nH]c1=O | 14% | . | . | . | .
Cc1ccc(OCc2nc(-c3ccccn3)no2)c(Br)c1 | 14% | 27% | -17% | 15% | ?
COc1ccc(-c2ccc(C)cc2)cc1[C@H]1[C@H]2C=CC[C@@H](C)[C@@H]2C(=O)N1Cc1ccccc1 | 8% | -23% | 1% | 16% | -3%
Cc1cccc(/C=N/NC(=O)c2ccccc2OCc2cccc(Br)c2)n1 | -42% | 11% | 19% | 0% | 18µM*
CC(=O)Nc1ccc(/C=C/C(=O)c2ccc3c(c2)OCCO3)cc1 | -35% | -2% | ? | -3% | ?
CC(=O)N(C)C1=C(N2CCOCC2)C(=O)c2ccccc2C1=O | -5% | -18% | ? | 2% | 0.73µM*
O=C1Nc2ccccc2Oc2cc(Oc3ccccc3)ccc21 | . | 5% | . | 12% | .
CN(C)CCCNC(=S)NCCNc1nc2cc3c(cc2cc1C#N)OCO3 | 0% | -6% | 15µM* | 10% | 21µM*
O=C(CCN1C(=O)/C(=C/c2ccccc2Cl)SC1=S)N1CCOCC1 | -48% | -2% | ? | -4% | 23µM*
O=C(O)CCCCCCCCc1cn(Cc2ccc(C(=O)c3ccccc3)cc2)nn1 | -9% | -2% | 5.8µM* | -4% | ?
CSc1ccc(CNC(=O)C2CCC(=O)N(CCc3ccc(Cl)cc3)C2)cc1 (stereo not drawn) | -7% | . | . | . | .
COc1ccc(-c2cc(-c3ccccc3)c(C#N)c(S(C)(=O)=O)n2)cc1 | -31% | -7% | ? | -2% | ?
Cc1sc(NC(=O)C2CCCCC2C(=O)O)c(C(N)=O)c1-c1ccc(C(C)(C)C)cc1 (stereo not drawn) | -25% | 6% | -4% | -8% | ?
CN(C)c1nc(SCc2ccccc2Cl)nc2c1CCCC2 | 3% | -4% | 2% | 17% | ?
CCCCn1c(-c2nonc2N)nc2ccccc21 | 3% | -4% | ? | 31% | ?
CCN(CC)CCNC(=O)C(=O)Nc1ccc2c(c1)N(S(=O)(=O)c1cccs1)CCC2 | -16% | -5% | 5.2µM* | -1% | ?
Cc1ccc2c(c1)C=CC(C#N)N2C(=O)Oc1ccccc1 (stereo not drawn) | 6% | . | . | . | .
COc1ccc(Cl)cc1NC(=O)CN(C)C(=O)CSc1ccc2c(c1)OCCO2 | -14% | 2% | -17% | -4% | 13%
CCCNC(=O)C1CC(=O)N(c2ccc(OCc3ccc(F)cc3)cc2)C1 (stereo not drawn) | -10% | 0% | -67% | -21% | 0.65µM*
OC(CN1CCOCC1)(c1ccccc1)c1ccccn1 (stereo not drawn) | 4% | 2% | -5% | -5% | -12%
COc1ccc(C2=CC(c3cc(OC)c(OC)c(OC)c3)NC(=S)N2)cc1 (stereo not drawn) | -8% | -1% | 18µM* | -1% | ?
COc1ccccc1N1CCN(c2ccnc3cc(Cl)ccc23)CC1 | -15% | 20% | 8.2µM* | 7% | 2.6µM*
O=[N+]([O-])c1nn(-c2ccccc2)n(O)c1=NC1CCN(Cc2ccccc2)CC1 | -12% | -1% | 10µM* | 4% | ?
